Assay outcomes deposited in PubChem by National Center for Advancing Translational Sciences (NCATS).
HT1080-NT tox: kills 2HG-producing HT-1080-NT fibrosarcoma cells. HT-1080-NT fibrosarcoma viability, CellTiter-Glo ATP luminescence, 48 h. Potency, µM (highest dose often 46.1 µM), inactives show at the highest dose activity, negative = less viability, most hits filed as cytotoxic. hit rate 1.6% among 360,000;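 note: NT is the 2HG producing partner of a matched IDH1 knockdown line; potency is the fitted concentration of half-maximal effect; 0% = DMSO-treated cells and -100% = media-only wells without cells; nearly all actives have a fitted effect of over 55% in size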
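HT-1080-NT fibrosarcoma cells (2HG-overproducing), 750 cells/well in RPMI with 5% FBS, dosed after 2 h and incubated 48 h at 37C. CellTiter-Glo luminescence normalized to DMSO and no-cell wells; concentration-response curves fitted and classed.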
TDP1 cell CPT: growth inhibition of DT40 Tdp1-/-;hTDP1 cells with camptothecin (screen for TDP1 inhibitors); chicken DT40 Tdp1-/-;hTDP1 cells + 20 nM CPT, ATP luminescence, 48 h; hit rate 12% among 420,000; AID 686979; Potency, µM (top dose mostly 46.2 µM), for the others: at the top dose activity change, negative = growth inhibition, most hits filed as inhibitors; note: potency is the fitted concentration of half-maximal effect; nearly all actives have a fitted effect of over 55% in size
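Chicken DT40 Tdp1-/- cells complemented with human TDP1, 400 cells/well, exposed to compounds plus 20 nM camptothecin for at least 48 h at 37 C; viability read as ATP content by CellTiter-Glo luminescence.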
HT1080 IDH1KD tx: toxicity to HT-1080 IDH1 knockdown cells (counter line). HT-1080 IDH1 knockdown viability, ATP luminescence, 48 h. Potency, µM (doses to about 46.1 µM), for inactives: at the top dose activity, negative = toxicity, actives largely listed as cytotoxic. hit rate 2% among 360,000;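 note: potency is the fitted concentration of half-maximal effect; 0% = DMSO wells and -100% = cell-free medium wells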
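IDH1KD HT-1080 cells, 750/well, RPMI + 5% FBS; compound pinned after 2 h settling; 48 h, 37 °C; CellTiter-Glo luminescence; % activity normalised to DMSO and no-cell wells; curves fitted, classed by r2 and efficacy.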
TDP1 cell noCPT: qHTS for Inhibitors of human tyrosyl-DNA phosphodiesterase 1 (TDP1): qHTS in cells in absence of CPT | DT40 Tdp1-/- hTDP1 cells, no CPT, ATP luminescence, 48 h | Potency, µM (doses to about 46.2 µM), for the others: top-dose activity change, negative = growth inhibition, actives largely listed as inhibitors | hit rate 15% among 420,000; note: potency is the fitted concentration of half-maximal effect; nearly all actives have a fitted effect of over 55% in size
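Chicken DT40 Tdp1-/- cells complemented with human TDP1, screened without camptothecin (DMSO vehicle only), 400 cells/well. Compounds pin-transferred, cells incubated at 37 °C for at least 48 hr. Growth read as ATP-dependent luminescence (CellTiter-Glo, 30 min at RT).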
IL-1B inflam inh: inflammasome signaling inhibition, IL-1 beta readout. THP-1 LPS/ATP IL-1B secretion, AlphaLISA, 16 h; stronger effect = lower value. activity change, % at 57.5 µM. hit rate 4.7% among 360,000; in the data active = activity change below about -50%; inconclusive = mostly about -30% to -49%
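Secreted IL-1B measured by AlphaLISA bead assay after 16 h compound exposure of THP-1 cells; compounds (final up to 57.5 uM) added 1 h before LPS (250 ng/mL) and ATP (1.25 mM) stimulation; lower signal means less secretion.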
* = called active by the depositor; ? = inconclusive; / = no result shown. Rows were chosen to be rich in hits. Some 19% of all compounds tested hit in one or more screens of this group. Unless noted, calls come from the whole dose curve; as a rule, active = well fitted curve in the direction sought with a large enough effect; inconclusive = small, poorly fitted or top-dose-only effect, or another doubt; inactive = no such curve, though single readings can be large; an effect the other way counts as inactive or inconclusive. Unless noted, % is set by controls: 0 for no effect and ±100 for the full control effect.

SMILES	HT1080-NT tox	TDP1 cell CPT	HT1080 IDH1KD tx	TDP1 cell noCPT	IL-1B inflam inh
O=C(C[C@H]1C/C=C\CCCC(=O)OC[C@H]2CCCN2C1=O)NCCO	3%	-27%	-4%	7%	5
Cc1ccc(Cn2c(C(C)Nc3nc(-c4ccc(F)cc4)cs3)nc3cc(Cl)c(Cl)cc32)cc1 (centres undefined)	0%	29µM*	-4%	?	30
COc1ccc(N(C(=O)c2snc(C(N)=O)c2N)C(C(=O)NC2CCCC2)c2ccc(F)cc2)c(OC)c1 (centres undefined)	-24%	-28%	-29%	?	8
c1ccc(CN2CCN(CCOCCOc3ccc4c(c3)CCC4)CC2)cc1	16µM*	?	?	23µM*	-60*
O=C(O)C(Cc1c[nH]c2ccccc12)N1C(=O)C2C3c4ccccc4C(c4ccccc43)C2C1=O (centres undefined)	-9%	-1%	-2%	-18%	-2
Cc1ccc(C(O)c2ncc(-c3ccc4ccccc4c3)[nH]2)cc1F (centres undefined)	-19%	29µM*	-15%	18µM*	0
COc1ccc(Nc2ccccc2NC(=O)c2ccccc2Br)cc1	-25%	-1%	-4%	-21%	?
COCCNC(=O)Cn1cc2c(n1)-c1c(oc(C(=O)N3CCCC3)c1C)CC2	/	-23%	/	-2%	/
Cn1nc(C2CC2)cc1NC(=O)C1(C)CCN1C(=O)CC(c1ccccc1)c1ccccc1 (centres undefined)	2%	23µM*	0%	13µM*	-14
COc1ccc(OC2C(=O)N(Cc3ccc4c(c3)OCO4)C2c2cccs2)cc1 (centres undefined)	?	?	-25%	?	-81*
CC(C)(C)c1ccc(OCCC(=O)NCC(c2cccs2)N2CCOCC2)cc1 (centres undefined)	1%	-16%	-2%	?	15
CCN(CC(=O)Nc1ccc(NC(C)=O)cc1)C(=O)C1COc2ccccc2O1 (centres undefined)	2%	5%	3%	0%	-2
CCOc1ccc(N=C(/C(C(=O)C(=O)N2CCOCC2)=C(/O)c2ccccc2)c2ccccc2)cc1	2%	-6%	-14%	-7%	-20
CCOc1cc(C(=O)N2CCC(CC3CC(c4cccc(Br)c4)=NO3)(C(=O)NCC3CCCCC3)CC2)cc(OCC)c1OCC (centres undefined)	1%	?	1%	21µM*	?
O=c1ccc(-c2ccccc2)nn1Cc1c(F)cccc1Cl	/	18µM*	/	?	/
Nc1nc(N)c2cc(S(=O)(=O)c3cccc(C(F)(F)F)c3)ccc2n1	13µM*	3.7µM*	10µM*	0.92µM*	21
CC#CCN1c2ccccc2[C@]23C[C@@H](C(=O)OC)N(C(=O)c4ccc(Br)cc4)C2=NC(C(=O)OC)=C(C(=O)OC)[C@H]13	-14%	21µM*	-9%	18µM*	-6
CSc1ccc(CNCCCN(C)C)cc1	-3%	?	-23%	?	-54*
Cc1cccc(C)c1NC(=O)CN(C)CCc1ccccc1	5%	?	-1%	?	28
CCN(CC)S(=O)(=O)c1ccc(OC)c(NC(=O)C(C)Oc2ccc3c(C)cc(=O)oc3c2)c1 (centres undefined)	-9%	?	-17%	18µM*	3
Clc1nc2ccccc2nc1-c1ccccc1	22%	-17%	15%	-23%	2
CCN(CC)C(c1ccc(F)cc1)c1nnnn1C1CCCCC1 (centres undefined)	2%	-8%	1%	-4%	10
CCOc1nc(-c2ccccc2O)nc2ccccc12	2%	-1%	12%	-18%	8
COCCCNc1nc2c(c(=O)n(C)c(=O)n2C)n1Cc1cccc(OC)c1	-20%	18µM*	-13%	10µM*	-4
COC(=O)c1c(-c2ccc(Cl)cc2)noc1N1CCN(c2ccccc2F)CC1	/	-1%	/	7%	/
SMILES	HT1080-NT tox	TDP1 cell CPT	HT1080 IDH1KD tx	TDP1 cell noCPT	IL-1B inflam inh
Cc1cc(C)c(C)c(S(=O)(=O)N2CCC(C(=O)N3CCCCCCC3)CC2)c1C	7%	?	5%	?	26
O=C(NCc1n[nH]c(=O)c2ccccc12)C1CC(=O)N(c2ccccc2)C1 (centres undefined)	-5%	?	-14%	?	34
COc1cc(CNCc2ccccn2)ccc1OCc1ccccc1Cl	-20%	?	-23%	?	-18
COc1ccc(CCNC(=O)c2ccc3c(c2)S(=O)(=O)N=C2CCCCCN23)cc1OC	3%	2%	5%	-5%	11
COc1ccc(NCC(O)COc2ccc(C(C)(C)C)cc2)cc1 (centres undefined)	?	?	?	?	-65*
Cc1ccc(C(=O)CSc2nnc(COc3cccc(C)c3)o2)cc1	-5%	4%	-2%	-17%	13
O=S(=O)(c1ccccc1)c1nc(-c2ccccc2Cl)oc1N1CCCCCC1	/	?	/	21µM*	/
COc1ccc(-c2csc(C(O)c3ccccc3)n2)cn1 (centres undefined)	1%	-24%	-1%	?	8
O=C(c1ccccc1)N1CCN(C(=O)c2nn3c(C(F)(F)F)cc(-c4ccco4)nc3c2Br)CC1	13%	?	-3%	?	-65*
CN(C)C(=O)c1cccc(-c2cc(NC=O)c3ncc(-c4ccc(F)cc4)n3c2)c1	?	?	?	16µM*	82
O=C1c2c(-c3ccc(Br)cc3)noc2CCN1Cc1cn(Cc2cccnc2)nn1	-18%	?	-7%	?	52
CC(=O)c1c(C)[nH]c(C(=O)OCc2nnc(-c3ccccc3)o2)c1C	-2%	?	-16%	13µM*	25
COc1ccc(Cn2nnc3c(=O)[nH]c(C4CCCN(C(=O)c5ccccc5Cl)C4)nc32)cc1OC (centres undefined)	/	2%	/	-22%	/
CC(C)C(=O)N1c2nc(C(C)C)nn2C2(CCCCC2)[C@@H]2CCCC[C@@H]21	/	6.5µM*	/	4.6µM*	/
CNc1ncnc2c1ncn2[C@H]1C[C@H](O)[C@@H](CO)O1	/	?	/	7.3µM*	/
CCC(=O)c1cc(F)ccc1OCC(=O)N1CCN(c2ccc(F)cc2)CC1	-27%	18µM*	-9%	21µM*	5
O=C(CCn1c(=O)c2sccc2n(CC(=O)NCc2ccco2)c1=O)NCc1ccccc1	0.1µM*	-11%	-6%	-5%	-11
CCC(=O)N=c1ccn(C2=Nc3ccccc3NC2=C(C#N)C#N)cc1	-8%	9%	-5%	4%	-2
O=C(NCCC(=O)N1CCc2ccccc21)c1ccccc1Cl	0%	12%	16%	-3%	-3
